# USP2a inh: qHTS Assay for Inhibitors of Ubiquitin-specific Protease USP2a Using CHOP2 as the Reporter; Ubiquitin carboxyl-terminal hydrolase 2 (Homo sapiens), O75604; USP2 core, Ub-CHOP2 coupled fluorogenic reporter, 485/531; Potency, µM (series often up to 38.3 µM), for the others: at the top dose activity change, negative = inhibition, most hits filed as inhibitors; hit rate 0.01% among 330,000; AID 463254, 2010;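 also: potency is read from the fitted curve at half-maximal effect; plate controls were DMSO wells for no effect and full inhibition by NEM control for full effect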
#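 Cell-free coupled assay: 10nM USP2 core preincubated 30min RT with compound in Tris-HCl pH 8.0/CaCl2/CHAPS buffer, then 25nM Ub-CHOP2 and 25nM reporter substrate; fluorescence (Ex 485/Em 531) read after 60min RT, normalized to NEM inhibition, concentration-response curves fitted.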
# Coupling enz: qHTS Assay for Inhibitors of Fructose-1,6-bisphosphate Aldolase from Giardia Lamblia: Coupling assay counterscreen. activity change, negative = inhibition, % at 58.2 µM, hits read low. hit rate 0.67% among 290,000. coupling enzyme system counterscreen, AmpLite Red fluorescence. AID 2472, 2010; in the data active = activity change below about -30%
#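 Activity here indicates interference with the coupling reaction, not aldolase inhibition. Compounds at 57.5 uM final met coupling enzymes for 10 min at RT; substrate and AmpLite Red detection followed, with a 525/598 nm fluorescence read after 20 min.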
# USP1 inh: Inhibitors of USP1/UAF1: Primary Screen. Potency, µM (doses to about 57.1 µM), inactives show top-dose activity change, negative = inhibition, hits mostly inhibitors. Ubiquitin carboxyl-terminal hydrolase 1 (Homo sapiens), O94782. hit rate 0.23% among 390,000. recombinant USP1/UAF1, Ub-Rhodamine cleavage fluorescence; also: potency is read from the fitted curve at half-maximal effect; nearly all actives have a fitted effect of over 60% in size
#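 USP1/UAF1 complex at 1 nM was preincubated with compound for 15 min at room temperature, then Ub-Rho substrate (150nM final) was added. Fluorescence (480/540 nm) was read kinetically, 6 reads every 60 seconds.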
# PLK1 PBD inh: qHTS for Inhibitors of PLK1-PDB (polo-like kinase 1 - polo-box domain): Primary Screen; Serine/threonine-protein kinase PLK1 (Homo sapiens), P53350; Plk1 PBD binding of FITC phosphopeptide, fluorescence polarization; Potency, µM, inactives show max response, negative = inhibition, actives largely listed as inhibitors; hit rate 2.8% among 360,000; also: potency is read from the fitted curve at half-maximal effect; series mostly up to about 57 µM; nearly all actives have a fitted effect of over 65% in size
# GALK inhibitor: qHTS Assay for Inhibitors of Human Galactokinase (GALK); P51570; Purified GALK, Kinase-Glo residual ATP luminescence; Potency, µM (series often up to 57.5 µM), inactives show at the highest dose activity change, negative = inhibition, actives largely listed as inhibitors; hit rate 0.007% among 270,000; also: potency is read from the fitted curve at half-maximal effect
# Target sequence (P51570 whole entry, looked up): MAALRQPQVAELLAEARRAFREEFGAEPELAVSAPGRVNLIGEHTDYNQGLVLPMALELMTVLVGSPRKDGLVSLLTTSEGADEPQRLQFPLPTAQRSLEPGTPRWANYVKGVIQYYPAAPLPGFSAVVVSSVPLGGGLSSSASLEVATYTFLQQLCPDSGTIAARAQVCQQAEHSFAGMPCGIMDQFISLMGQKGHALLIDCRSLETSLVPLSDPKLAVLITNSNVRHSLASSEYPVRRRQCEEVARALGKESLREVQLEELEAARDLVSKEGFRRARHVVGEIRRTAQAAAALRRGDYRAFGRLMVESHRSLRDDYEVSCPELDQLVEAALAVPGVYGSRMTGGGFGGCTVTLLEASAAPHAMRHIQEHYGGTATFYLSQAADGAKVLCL
#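 ATP-depletion format; final 35 uM ATP, 100 uM D-galactose, 5 nM enzyme; pH 8.0 HEPES/Mg2+ buffer; 60 min RT; luminescence read 10 min after detection reagent.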
# VDR inh: Inhibitors of the vitamin D receptor (VDR): qHTS; Vitamin D3 receptor (Homo sapiens), P11473; VDR-SRC2-3 peptide fluorescence polarization, 2 h; hit rate 0.93% among 400,000; Potency, µM, without a hit: max response, negative = inhibition, most hits filed as inhibitors; also: potency is read from the fitted curve at half-maximal effect
#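 VDR–SRC2-3 interaction, FP format. Cmpds 23 nl via pintool, brief spin, 2 h ambient incubation.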
# * hit, by the source's call; ? = inconclusive; nt = no result shown. A selection: hits, their analogues and other compounds. The true share with any hit is near 3.2%. Unless noted, calls follow the shape of the dose curve; as a rule, active = well fitted curve in the direction sought with a large enough effect; inconclusive = small, poorly fitted or top-dose-only effect, or another doubt; inactive = no such curve, though single readings can be large; an effect the other way counts as inactive or inconclusive. Unless noted, % is scaled to controls: 0 for no effect and ±100 for the full control effect.
SMILES,USP2a inh,Coupling enz,USP1 inh,PLK1 PBD inh,GALK inhibitor,VDR inh
CC(=O)Nc1ccc(S(=O)(=O)Nc2cc(Cl)ccc2N2CCOCC2)cc1,7%,nt,-23%,-2%,nt,2%
C=CSc1sc(Cl)c(N2CCOCC2)c1[N+](=O)[O-],2%,3,0%,-15%,2%,-1%
CN(C)c1ccc(C=c2c3ccccc3n3c2cc(-c2ccc(Cl)cc2)[n+]3C)cc1,nt,nt,-20%,30µM*,nt,-14%
COC(=O)C(NNc1ccccc1C)(NC(=O)c1ccc(F)cc1)C(F)(F)F (stereo unspecified),-2%,-4,-15%,27µM*,-2%,-29%
C[C@@H](CO)NC(=O)c1[nH]cnc1C(=O)Nc1cccc(Cl)c1,nt,nt,-3%,2%,nt,nt
O=C(c1ccccc1F)N1CCN(c2cnn(-c3cccc(Cl)c3)c(=O)c2Cl)CC1,-2%,0,-9%,27µM*,-1%,-15%
CCCN1C(=O)c2ccccc2NC1c1ccc(Cl)cc1 (stereo unspecified),0%,3,-15%,2%,10%,-2%
O=C(O)c1cccc(S(=O)(=O)Nc2ccc3oc(=O)sc3c2)c1,3%,8,-1%,?,2%,89µM*
CC(=O)c1ccc(NC(=O)C2CC(c3ccc(F)cc3)=NO2)cc1 (stereo unspecified),4%,-1,-5%,-3%,-3%,3%
Cc1ccccc1N1CC(C(=O)Nc2nnc(SCCN3CCOCC3)s2)CC1=O (stereo unspecified),-8%,nt,-30%,-22%,-1%,-15%
O=C(CCn1cnc2ccccc2c1=O)Nc1ccc2c(c1)OCCO2,1%,-2,-1%,-3%,-2%,-1%
Cc1nc(C)c(C(=O)NCc2ccccc2Cl)o1,-1%,-24,-18%,21µM*,4%,-28%
CCOC(=O)c1csc(NNC=O)n1,4%,1,-4%,-6%,1%,?
COCCCNc1nc2c(c(=O)[nH]c(=O)n2C)n1CC(O)COc1ccccc1C (stereo unspecified),-1%,1,-12%,24µM*,1%,-15%
Cc1ccc(SCCCCN2CCOCC2)cc1,1%,3,-18%,-13%,-3%,15%
CCN1C(=O)CSc2ccc(C(=O)NCCCN3CCOCC3)cc21,5%,5,-18%,-1%,1%,7%
N#Cc1c(N)oc(-c2ccc3c(c2)OCO3)c1-c1ccc2c(c1)OCO2,-1%,-38*,?,-16%,3%,-11%
O=C(Nc1ccc([N+](=O)[O-])cc1)c1cccc([N+](=O)[O-])c1,nt,nt,-22%,-2%,nt,nt
O=C(Nc1ccc(N2CCCC2)c(Cl)c1)c1ccccc1[N+](=O)[O-],-1%,-3,-13%,27µM*,0%,-26%
CC(C)c1nnc(NC(=O)c2cccc(NC(=O)C(F)(F)F)c2)s1,1%,-1,-19%,21µM*,4%,1%
CC(C(=O)Nc1ccc(O)cc1C(=O)O)N1C(=O)/C(=C\c2cccs2)SC1=S (stereo unspecified),1%,nt,?,6.7µM*,-12%,45µM*
CCOC(=O)C1=C(C)NC(C)=C(C(=O)OCC)C1C(=O)OCC(=O)N1CCCCC1CC (stereo unspecified),2%,3,7%,-6%,-3%,5%
Cc1ccccc1-c1cncnc1N(C)Cc1ccco1,nt,-1,nt,nt,nt,40µM*
CCOC(=O)c1sc2nccc(N(C)C)c2c1N=CNOC,3%,0,-21%,15µM*,0%,?
CC(=O)OCCCNc1cc(Sc2ccc(Cl)cc2)c2nonc2c1[N+](=O)[O-],5%,-49*,-8%,1.2µM*,-2%,10µM*
